± gives the standard deviation of the averaged measurements. In all, about 25,000 sequences were measured (“ln(normalized median fluorescence intensity)”: median about 8.6, highest 2% from about 10 on). Many of the other results were omitted from the sample, so the highest values are more common in it than they were.

For the experiment, the system named is PfAP2-EXP AP2 domain (GST-tagged). The experiment can be described thus: gcPBM binding intensity (ln(normalized median fluorescence intensity)); higher = stronger DNA binding. An outline of the steps:
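In this array assay, P. falciparum DNA-binding domains with a GST tag, expressed in E. coli, were applied for 1 h to primer-extended double-stranded 36-bp intergenic genomic probes and negative controls on an Agilent 4 × 180k array. Bound protein was visualised with Alexa488 anti-GST antibody at 488 nm. Binding intensity is the highest Masliner-normalised natural-log median intensity across replicate spots of either probe orientation.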
As for “AAAAAAAAAAAAAATACACACATATAAATATAAATA [CACACA_site6189]”, the “gcPBM binding intensity (ln)” value was 8.3 ± 0.49. With “TATACATATTTCTATTGTACATAAACTAAATCTTCA [XGTACX_site28]” the figure was 8.27 ± 0.49.

As for “TATATATATATATAAACACACATAAATATAAATATA [CACACA_site1121]”, the “gcPBM binding intensity (ln)” value came to 10 ± 0.37.

For the sequence “TATATATATATATATGCATGTACATATATTTGTTAT [TGCATGCA_site379]”, the “gcPBM binding intensity (ln)” value amounted to 10.3 ± 0.17. Consider “TATTATTATTATTATTTTAAAAGAAATAAAAATATG [XGTACX_negctrl_site119]”, for which the “gcPBM binding intensity (ln)” value amounted to 8.1 ± 0.39. With “AATATAATATAATGCACACATAAAAAAAAAAAAATC [CACACA_site1303]” the figure was 8.7 ± 0.32; with “ATATAGAACACCTGTGCATGCAAGTGCTAAAAAATT [TGCATGCA_site213]”, 10.175 ± 0.007; with “TTATATAACACGGGGAGGACACAAGAAATAAAGAGC [XGTACX_site2148]”, 9.13 ± 0.29. With “TATAACAAAATATTCACACATATAAGTAAATAAAGG [CACACA_site5777]” the figure was 8.73 ± 0.28; with “ATATTTTTTTTTTTATGTACTTATTTATAATTATTT [XGTACX_site5279]”, 8.67 ± 0.37. With “TATATATTATAAAAGAGTACAGAAAGAAAAAAAAAT [XGTACX_site8305]” the figure was 9.12 ± 0.59. Turning to “AAATATATAATACATATGTAATATGCATATATATAT [GTGCAC_negctrl_site450]”, the “gcPBM binding intensity (ln)” value came to 9.72 ± 0.16. Take “GTTATATATATATATATATATATATATATTTTTTTT [GTGCAC_negctrl_site597]”: the “gcPBM binding intensity (ln)” value stood at 8.84 ± 0.15. The same measure for “ATATATATATATATATGTACATATTGTATCTTATAC [XGTACX_site5466]”: 10.2 ± 0.4; for “TTATAAAAGAAAAAAAAAAAAAAAAAAAAAAAAAAA [CACACA_negctrl_site1006]”: 7.89 ± 0.43; for “TATTCCCCCCAACACACACACACACCGACATACCAC [CACACA_site8723]”: 10.2 ± 0.23. The same measure for “AAATGTATATATGTATGTACATATATATATATATAT [XGTACX_site5778]”: 10 ± 0.35; for “AATAATATACCTCTTGTGCACATATTAAAAGTTCAT [GTGCAC_site9536]”: 8.97 ± 0.22.

Turning to “ACTAATTACTATAAAACACACATATATTTATTTATA [CACACA_site7263]”, the “gcPBM binding intensity (ln)” value was 8.51 ± 0.34.

On to “ATATATTTATATTTGTGTACATATTTATTATATTTA [XGTACX_site404]”, for which the “gcPBM binding intensity (ln)” value was determined as 8.46 ± 0.28.

As to “AATGGGTAAACATACACACACACATATATATATATA [CACACA_site1991]”, the “gcPBM binding intensity (ln)” value turned out to be 10.1 ± 0.33. With “AATATATGTAAATGGACACACACATATATATATATA [CACACA_site9220]”, the “gcPBM binding intensity (ln)” value worked out at 10 ± 0.28. As to “CAAACAATTAAACAAACACACATATACAAGTATATA [CACACA_site8639]”, the “gcPBM binding intensity (ln)” value was 8.38 ± 0.36. With “AATATATATATTAAATGTACATTACATAATTATATA [XGTACX_site3450]” the figure was 8.54 ± 0.43; with “TGTTGTTACAGATATACACACATATATATATTATAT [CACACA_site5342]”, 8.55 ± 0.41. The same measure for “TTAAAACCAAAACACAGTACATATATATATATATAT [XGTACX_site5668]”: 10.3 ± 0.23. With “TAAAAATATTTTCATTGTACATATATATAAATATAT [XGTACX_site1123]” the figure was 8.4 ± 0.33; with “AAAAGGAACAGACACACACACATATATATATATATA [CACACA_site3587]”, 10.3 ± 0.25. Regarding “TATATAATTGTCTTCACACACACATATATATATATA [CACACA_site2744]”, the “gcPBM binding intensity (ln)” value was 10 ± 0.3. With “TATTCTAGTCTGCTTACACACATATTTATATTTATA [CACACA_site7432]” the figure was 8.81 ± 0.54. With “AAACATAAGGGACACACACACATATATATATATATA [CACACA_site5920]” the figure was 10.3 ± 0.16; with “AAAAAAAAAAAAAGTACACACATACATATAAATATA [CACACA_site8533]”, 8.48 ± 0.4; with “ATATATATATATAAATGTACAGGCTTATCTCTTATT [XGTACX_site1828]”, 10.2 ± 0.12.

For the sequence “TAAAAAAAAAAAATGTGTACATATTATATATATCTT [XGTACX_site2615]”, the “gcPBM binding intensity (ln)” value came to 8.22 ± 0.3.

For the sequence “TCATAAAAGATTAAGTGTACATGTGCTACTCTTATA [XGTACX_site6255]”, the “gcPBM binding intensity (ln)” value stood at 8.34 ± 0.25. The same measure for “TTTAATATGTATTTTTTTTTTTTTTTTTTTTTTTTT [XGTACX_negctrl_site440]”: 9.06 ± 0.085. The same measure for “TCCATATTTGTTCACACACACACATATTTATATATA [CACACA_site3570]”: 8.84 ± 0.42; for TATATATATATATATGTGCACATTTTATTAAAATGT: 10.2 ± 0.34. Consider “TAAAAATTACTATATGAACACACATGATTAGATATA [CACACA_site9012]”, for which the “gcPBM binding intensity (ln)” value amounted to 8.43 ± 0.49. The same measure for “AAGAAATAAATACATACACACATATATATATATATA [CACACA_site3362]”: 10 ± 0.34; for “ATAAAAAAAAGACACACACACATATATATATATATA [CACACA_site3073]”: 10 ± 0.33; for “ATTTTAAATTAAATTACACACTACGAATAATATATT [CACACA_site4016]”: 8.43 ± 0.42.

Turning to “TTATGGTTATACATATGTACATATATATATATATAT [XGTACX_site1494]”, the “gcPBM binding intensity (ln)” value was 10.3 ± 0.2. With “ATGTTCTTTAAAACCACACACCCCCCAACCCCCCTC [CACACA_site2373]” the figure was 10.6 ± 0.13. With “TATATATATATATTCACACATAAATATATGCACCCA [CACACA_site4263]” the figure was 9.96 ± 0.2; with “TTTCGTAACTATTTGTGTACATATATATATATATAT [XGTACX_site2920]”, 10.3 ± 0.29.

Source of the values: the supplement of paper PMC11417369.
